Experimental data taken from the OligoGym collection.

target: ALOX12B; experiment: pooled miR-30 sensor sort-seq; sequence = guide strand; conditions: shRNA
Also: reference of the scale not given here.

| Sequence | sensor-assay potency score (higher = more potent) |
| --- | --- |
| TAATAGGTGATGATCTCCGTCA | -0.427 |
| TCGCCAGTGGTAGAAGTCCTGC | -1.5 |
| TCACATACTTCTCCAGTGCATT | -1.5 |
| TCTGATCTCCTCTTTTCTGTGC | 0.286 |
| TATAGTGACATATCGGATCAGC | -0.0361 |
| TACTGGTACCCAAAGAAGGTGT | -0.741 |
| AACTTGTCTGGGATCCGCGTGC | 0.172 |
| ATAATAGGTGATGATCTCCGTC | -0.228 |

target: ALPK1; experiment: as above; conditions: shRNA

| Sequence | sensor-assay potency score (higher = more potent) |
| --- | --- |
| TTGATGAAGATGATGAACCCAA | 0.0893 |
| TTGTTCATAGAGTCTCTTGTTA | 0.0334 |
| TTGAACTTGTAAATGTTCCTTC | 0.693 |
| TTGCAGAGGAACTAAACCCTGA | -0.0397 |
| TAACTTCTTGAGACAGAGCTTC | -0.293 |
| AAATCGACCACAACATCTCTAT | -0.634 |
| TAAATCGACCACAACATCTCTA | 0.166 |
| TCTGTTTTCACCACTTTCGTGT | 0.311 |
| TATACAGACCGACTGCACCAGG | -1.24 |
| TTCACTAATTTCTTCTCCCTGC | -0.272 |
| TTCATTACATTCCACATGCTGG | -0.496 |

target: AMICA1; experiment: as above; conditions: shRNA

| Sequence | sensor-assay potency score (higher = more potent) |
| --- | --- |
| TCTATCTTGAATATACATTTGT | -0.466 |
| TCTGGATTAGTCTTCTTCGTGT | -0.36 |
| TTTGTCTTCTGTGCTCTGGAAA | -0.894 |
| TTGCACATCTTGGAGCAGGAGA | -0.908 |
| TATCTCTGGATTAGTCTTCTTC | -0.382 |
| TATAGCACATATTCGTCCTTGG | -0.0697 |
| TTTTCAAGTGAGTTGTTCCGAT | -0.169 |
| TATACATTTGTCTTCTGTGCTC | -0.0847 |
| AATAGTATAGCACATATTCGTC | -1.02 |
| TATCAGAACAGGGAGCAGCAGG | -0.745 |
| TTCTTGAACACCAGGTTCCCTA | -1.01 |
| TGAATATACATTTGTCTTCTGT | -0.514 |

target: AMOTL1; experiment: as above; conditions: shRNA

| Sequence | sensor-assay potency score (higher = more potent) |
| --- | --- |
| TAATCATAGCATCTTTCTCTAT | -1 |
| TTTCTCAACATATGCTTGCTTC | -0.629 |
| TTTTTCAAACTTGTGGAGCTTG | 0.0773 |
| TTGTCAGTCTGTGTGCTGCTGT | 0.0814 |
| TTTGTCTTCATGCCCTTCGTAT | -0.754 |
| TTCTTGAGTGAGGTTTTCCGTG | -0.593 |
| TTGTGGGTCTTCTTGAGTGAGG | -0.72 |
| TTGCAGTCCGCACTGCTGCTAA | -0.698 |
| TAGCAGTCTCTAGTCGATCTCG | -0.33 |
